Reference: PubChem BioAssay (NCI)
This is part of a sample that, as a whole, favours compounds with a hit. Of some 79,000 tested, about 15% had one in any assay. A number with no mark means an inactive call. The source made the active and inactive calls. No stated cut-off is given here; in the data, active means growth inhibition above about 70%; inactive means the rest.

Legend:
[1] = NCI Yeast Anticancer Drug Screen. Data for the rad50 strain (AID 155);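 further: 0% = growth of vehicle-only cultures of the same strain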; details: S. cerevisiae rad50 strain growth inhibition, active compounds read high
Method in brief: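 Readout: growth inhibition relative to vehicle-treated cultures. Compound exposure was carried out in a genetically defined yeast strain deficient in DNA damage repair.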

[2] = NCI Yeast Anticancer Drug Screen. Data for the mec2-1 strain (AID 157); details: S. cerevisiae mec2-1 strain, active compounds read high
Method in brief: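 Readout is yeast growth inhibition, normalised to vehicle-treated controls, in the mec2-1 strain exposed to compound.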

[3] = NCI Yeast Anticancer Drug Screen. Data for the sgs1 mgt1 strain (AID 161);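 further: 0% = growth of cultures given vehicle only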; details: S. cerevisiae sgs1 mgt1 strain, active compounds read high
Method in brief: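 Percent growth inhibition was derived by comparing compound-exposed mutant yeast with vehicle-exposed cultures. The strain carries alterations in DNA damage repair.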

[4] = NCI Yeast Anticancer Drug Screen. Data for the cln2 rad14 strain (AID 165);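 further: 0% = growth equal to vehicle treated cultures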; details: S. cerevisiae cln2 rad14 strain, active compounds read high
Method in brief: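 Relative to vehicle controls, growth inhibition of compound-treated cln2 rad14 yeast was recorded.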

[5] = NCI Yeast Anticancer Drug Screen. Data for the bub3 strain (AID 167); details: S. cerevisiae bub3 mutant strain, active compounds read high
Method in brief: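 Readout: yeast growth inhibition, expressed relative to vehicle-only wells. The test organism is a mutant strain from a panel with lesions in DNA repair or checkpoint genes.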

[6] = NCI Yeast Anticancer Drug Screen. Data for the mlh1 rad18 strain (AID 175); details: S. cerevisiae mlh1 rad18 strain growth inhibition, active compounds read high
Method in brief: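 Test agents were incubated with a yeast strain of defined genotype (DNA damage repair defect). Inhibition of growth was derived by comparison with vehicle-exposed cultures.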

[7] = at 5.0 µM (retest, dose inferred, filed as 0.5)
[8] = at 50.0 µM (retest, dose inferred, filed as 5.0)

Row | Structure (SMILES) | growth inhibition [1, 7] | growth inhibition [1, 8] | growth inhibition ([1]; at 50.0 µM) | growth inhibition [2, 7] | growth inhibition [2, 8] | growth inhibition ([2]; at 50.0 µM) | growth inhibition [3, 7] | growth inhibition [3, 8] | growth inhibition ([3]; at 50.0 µM) | growth inhibition [4, 7] | growth inhibition [4, 8] | growth inhibition ([4]; at 50.0 µM) | growth inhibition [5, 7] | growth inhibition [5, 8] | growth inhibition ([5]; at 50.0 µM) | growth inhibition [6, 7] | growth inhibition [6, 8] | growth inhibition ([6]; at 50.0 µM)
1 | COc1cc([C@@H]2c3cc4c(cc3[C@@H](OC3OC5CO[C@@H](c6cccs6)OC5C(O)C3O)[C@H]3COC(=O)[C@H]23)OCO4)cc(OC)c1O (some centres not stated) | 74% (active) | 96% (active) | 86.6% (active) | 5% | 92% (active) | 74.8% (active) | 6% | 77% (active) | 63.7% | -3% | 79% (active) | 47.6% | -2% | 74% (active) | 49.8% | 5% | 86% (active) | 64.7%
2 | COc1ccc2nc3cc(Cl)ccc3c(NCCCCN(C)C)c2c1 | -2% | 21% | 40.7% | 1% | 18% | 35.8% | -5% | 30% | 37.5% | 5% | 21% | 89.2% (active) | -3% | 18% | 39.6% | 0% | 21% | 31.5%
3 | C=CC(=O)Oc1ccccc1/C=C/C(=O)CCCCCC | 37% | 95% (active) | 96.5% (active) | 4% | 98% (active) | 97.5% (active) | 14% | 88% (active) | 97.5% (active) | -2% | 72% (active) | 62.8% | 0% | 95% (active) | 83.1% (active) | 4% | 95% (active) | 96% (active)
4 | Cc1cccc[n+]1CC(=O)c1cccc(O)c1 | 1% | -2% | -11.1% | -2% | 4% | -3.5% | 0% | -2% | -7.45% | 4% | -4% | 36.6% | 1% | -3% | -13.6% | -2% | -4% | 7.25%
5 | CCC[CH2][Sn]([CH2]CCC)([O]C(=O)C1CCC(=O)N1)[O]C(=O)C1CCC(=O)N1 (configuration not stated) | 93% (active) | 93% (active) | 90.3% (active) | 94% (active) | 94% (active) | 90.7% (active) | 91% (active) | 91% (active) | 90% (active) | 96% (active) | 96% (active) | 91% (active) | 94% (active) | 94% (active) | 90.9% (active) | 95% (active) | 95% (active) | 88.7% (active)
6 | O=C1NC(=S)S/C1=C/c1ccc(/C=C2/SC(=S)NC2=O)cc1 | -16% | -3% | 21% | -10% | -14% | 22.6% | -6% | -3% | 9.45% | -19% | -22% | 58.4% | -12% | -12% | 7.75% | -15% | -19% | 28.4%
7 | O=C(CCC(NC(=O)OCc1ccccc1)C(=O)OCc1ccccc1)NC(CSCc1ccccc1)C(=O)NCC(=O)Oc1c(Cl)c(Cl)c(Cl)c(Cl)c1Cl (configuration not stated) | 8% | 51% | 31% | 9% | 32% | 28.8% | 7% | 35% | 64.2% | -7% | 48% | 45% | 3% | 59% | 18.8% | 8% | 54% | 60.7%
8 | O=C(OCCN=c1c2ccccc2ccc2ccccc12)c1ccccc1 | 0% | 97% (active) | 42% | -14% | 94% (active) | 31.4% | -43% | 83% (active) | 65.3% | 22% | 36% | 29.8% | 2% | 98% (active) | 71% (active) | -19% | 98% (active) | 15.7%
9 | CCCCCCSc1nn(CCC#N)c(=O)[nH]c1=O | -1% | -36% | 96% (active) | 5% | 36% | 93.5% (active) | 1% | 40% | 91.5% (active) | 13% | 10% | 78.5% (active) | 24% | -6% | 74.8% (active) | 3% | 21% | 96.7% (active)
